Screens (PubChem)
Vif inh: blocks HIV Vif function; HEK293T cells, Vif self-association by quenched fluorescence, imaging, 24 h; inhibition, % at 7.49 µM; actives 0.35% (n = 340,000); AID 602346; in the data active = inhibition above about 50%, passing the limit was not always enough; inconclusive = no clear call, values can overlap the other calls; inactive = below about 31%
N-glyco inh: blocks N-linked glycosylation in D54 reporter cells; D54 ERlucT glycosylation luciferase reporter, 24 h; percent of 100 nM tunicamycin response; reporter increase, % at 12.5 µM; actives 0.23% (n = 360,000);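 active = mean luciferase reporter signal, scaled so untreated is 0 and the glycosylation-blocking control 100, at or above a set limit in every replicate; inconclusive = mean reaches the limit but not every replicate does; inactive = mean below the limit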;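 note: luciferase carries N-glycosylation sites so blocking glycosylation raises the light; 0% = median of neutral control wells and 100% = median of 100 nM tunicamycin wells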
Wnt act: activates Wnt/beta-catenin signaling in a reporter cell assay | actives 1.2% (n = 300,000) | activator, plate reader | activation, % at 9.35 µM; in the data active = activation above about 30%, passing the limit was not always enough; inconclusive = no clear call, values can overlap the other calls;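 note: 0% = neutral control wells and 100% = positive control wells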
MITF TRPM1 HTS: activators of MITF-driven TRPM1 promoter activity in SK-MEL-5 cells; SK-MEL-5 TRPM1-promoter luciferase, 24 h; % of positive control, neutral wells = 0; activation, % at 12.5 µM; actives 0.75% (n = 300,000); AID 588334;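 active = mean activation of at least 80% with every replicate also reaching 80%; inconclusive = mean reaches 80% but some replicate falls short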;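 note: 0% = neutral control wells and 100% = parthenolide positive control wells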
PfHsp90 set2: inhibits growth of yeast expressing Plasmodium falciparum Hsp90; AID 504621; actives 0.32% (n = 310,000); S. cerevisiae expressing PfHsp90, BacTiter-Glo ATP, 48 h; yeast lacking PDR1 and PDR3 efflux regulators; inhibition, % at 9.4 µM;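 active = every replicate shows inhibition above about 80%, whatever the replicate mean, limit read from the data; inconclusive = mean inhibition reaches the set limit but some replicate falls short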;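 note: 0% = DMSO neutral controls and 100% = 20 µM radicicol positive controls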
esBAF inh: blocks esBAF chromatin remodeling in mouse ES cells; reporter increase, % at 12.5 µM; actives 2% (n = 350,000); Bmi1-luciferase knock-in reporter, 24 h; 100% = twice the neutral-well signal; AID 602393; in the data active = activation above about 40%; inconclusive = no clear call, values can overlap the other calls;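 note: 0% = median of the plate's neutral control wells and 100% = double that signal; a rise in the Bmi1 reporter signal indicates esBAF inhibition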
Active calls of the source: *; ? = inconclusive; . = no result shown. Hits are enriched below; roughly 3% of the tested compounds scored in any of these assays.

SMILES	Vif inh	N-glyco inh	Wnt act	MITF TRPM1 HTS	PfHsp90 set2	esBAF inh
COc1ccc(Br)cc1C(=O)N/N=C/c1ccc2c(c1)n(C)c(=O)n2C	-4	4	0	-1	-7	-2
O=C(Cn1cc2c(n1)CCCCC2)NC1CCCCCC1	-11	2	5	54	-13	47*
O=C(NCc1cccc(CNC(=O)c2ccco2)c1)c1ccco1	.	-1	0	-9	-23	-2
O=C(Nc1ccc(F)cc1)c1ccc2nsnc2c1	-2	0	39*	77	27	?
COc1cc(NC(=O)NCc2ccco2)ccc1-c1ccc(NC(=O)NCc2ccco2)cc1OC	90*	21	-4	-59	.	-2
CC(=O)c1sc(NC(=O)COc2ccc(Cl)cc2Cl)nc1C	5	2	7	47	-31	45*
CCOc1ccc(CC(=O)N2N=C(C)CC2(O)C(F)(F)F)cc1 (stereo not drawn)	1	-1	.	6	7	.
CC(Oc1ccc(Cl)cc1Cl)c1nc(-c2ccc(NC(=O)c3ccco3)cc2)no1 (stereo not drawn)	-11	-3	.	.	-30	50*
O=C(CN(Cc1ccc(Cl)cc1)C(=O)CN1C(=O)COc2ccccc21)NC1CCCC1	-1	-1	-3	20	21	-6
CCn1c(C)nc2cc(OC)ccc21	1	1	0	5	-6	2
COc1cc2ccccc2cc1C(=O)Nc1nnc(-c2ccncc2)o1	5	2	3	-8	-8	-2
COc1cc(SC)ccc1C(=O)NCC1CCCO1 (stereo not drawn)	6	-1	26	31	-2	20
O=C1/C(=C\c2ccco2)CCC/C1=C\c1ccco1	-5	1	.	44	2	77*
C=CCNC(=O)NC(=O)CSc1nc2cc([N+](=O)[O-])ccc2n1-c1cccc(C(F)(F)F)c1	26	0	-3	3	12	-11
CCC(CO)Oc1cc(NCc2ccccc2)c2ncn(C(C)C)c2c1 (stereo not drawn)	-1	7	-3	-10	-5	60*
CCOC(=O)c1c(C)c(C(=O)N2CCCCCC2)c(C)n1CC	-1	1	-1	-15	.	1
O=C(Cc1ccc(F)cc1)Nc1nccs1	-4	4	1	-3	-19	3
O=C(Nc1ccc(O)cc1)c1c(O)c2c([nH]c1=O)CCCC2	-3	-9	21	86*	-19	.
C[C@H](CO)N1C[C@H](C)[C@H](CN(C)C)Oc2cc(C#Cc3ccccn3)ccc2S1(=O)=O	.	.	.	.	.	-2
O=C(Nc1ncccc1O)c1ccc(Cl)c(S(=O)(=O)N2CCCCCC2)c1	1	0	-2	2	.	.
CO[C@@H]1CN(C)C(=O)c2cc(NC(=O)c3nc4ccccc4s3)ccc2OC[C@@H](C)N(Cc2cccnc2)C[C@H]1C	.	.	.	.	.	51*
CC(=O)Nc1ccc2c(c1)NC(=O)CC2	-7	2	.	11	-28	.
Cc1c(C(=O)N(C)C2CCCCC2)sc2ncnc(N3CCN(c4ccccc4)CC3)c12	-9	-3	-4	2	-4	5
CCOc1cc(-c2n[nH]c(=S)n2Cc2ccccc2)ccc1OC(F)F	0	0	-2	-3	-2	8
CC(C)=CC(=O)Nc1ccc(Br)cc1	5	-3	-3	107*	-4	66*
SMILES	Vif inh	N-glyco inh	Wnt act	MITF TRPM1 HTS	PfHsp90 set2	esBAF inh
CCS(=O)(=O)c1ccc(C=NNc2nc3ccccc3o2)cc1	-1	-3	-3	104*	4	.
C[C@@H]1CN([C@@H](C)CO)C(=O)c2cccc(NC(=O)c3ccncc3)c2O[C@H]1CN(C)S(C)(=O)=O	.	.	.	.	.	3
O=S(=O)(NCCN1CCOCC1)c1ccc(Oc2ccccc2Cl)cc1	5	-2	-5	6	-16	2
COc1ccc(S(=O)(=O)NCCS(=O)(=O)N2CCN(c3ccccc3)CC2)cc1	-4	-2	-2	-2	8	-2
O=C(COC(=O)/C=C/c1ccccc1)Nc1cccc(Oc2ccccc2)c1	-3	1	0	-4	-36	.
Cc1nc(SCC(=O)c2cccs2)c2oc3ccccc3c2n1	2	-4	71*	.	7	.
Cc1cccc2cc3c(N)c(C(=O)Nc4ccc(N5CCOCC5)cc4)sc3nc12	-11	9	.	-5	-11	27
Cc1cccc2c1-c1sc(C(=O)Nc3cccc([N+](=O)[O-])c3C)cc1CO2	1	-4	0	3	1	.
C#CCN(CC=C)C(=O)CCc1nnc(COc2ccccc2)o1	-11	-3	-6	38	.	59*
CC1CCN(c2nc3ccc(C(=O)N4CCN(Cc5ccccc5)CC4)cc3s2)CC1	-33	-6	3	10	4	94*
N/C(=N\OC(=O)c1ccccc1)c1cccnc1	2	-1	51*	17	.	56*
CCCSc1nc(N)nc(-c2cccs2)c1C#N	-4	2	.	76	-122	48*
COc1cc(-c2ccc3oc(-c4ccsc4)cc3c2)cc(OC)c1OC	-5	2	-9	9	-18	11
N#CC1(Nc2ccccc2)C(=O)Nc2ccccc21 (stereo not drawn)	32	0	2	-12	6	3
COc1ccc(-c2cnn(-c3ccccc3)c2N)cc1OC	0	4	.	8	8	0
COc1cc2ccccc2cc1C(=O)NC1CCCCC1	-5	1	24	74	-27	45*
CCc1ccc(C(=O)/C=C/c2cnn(C)c2C)s1	-5	-14	23	.	-8	55*
COc1ccc(NC(=O)NC2(C)CCS(=O)(=O)C2)cc1 (stereo not drawn)	16	1	0	-4	1	1
CCN1C(=O)[C@H]2[C@@H](c3ccc(OC)cc3)N3C(=O)CN(CC4CC4)C(=O)[C@@]3(C)[C@H]2C1=O	-7	1	-3	1	29	-4
CCN(CC)C(=O)COc1ccc(-c2ccccc2)cc1	2	-3	.	48	25	50*
O=C(CSc1nc(-c2ccccc2)cc(C(F)(F)F)n1)NCCN1CCOCC1	.	0	.	-1	11	.
COc1ccc(C(=O)c2cc3cccc(OC)c3o2)cc1	3	-4	10	52	4	60*
COc1cc(C)ccc1OCCOc1ccccc1Cl	-5	0	.	90*	-18	77*
CCCOc1ccc(Oc2cc(C)nc(SC)n2)nn1	1	0	0	-10	-6	-1
C/C(=N\Nc1ccc(Cl)c(C(=O)O)c1)c1ccccn1	0	3	12	5	-21	.
O=C(Nc1ccccc1)O/N=C/c1ccc(F)cc1	4	-5	14	.	1	48*
Cc1ccc(-c2nc(N)s[n+]2-c2ccccc2)cc1	2	-4	53*	10	10	.
Cc1ccc(OCC(=O)O/N=C(\N)c2ccccn2)cc1	13	-1	-3	80	16	46*
Cc1ccc(O)c(NC(=O)c2cc(-c3ccccc3)on2)c1	0	4	-5	60	16	76*
